This note sets out measurements from PubChem BioAssay (NCATS).

Assay [1] in a line: High-throughput drug toxicity screening in the BPDCN cell line Gen2.2 (AID 1224824; call rule not given here;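 further: cells exposed to compounds for 48 h before reading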). The conditions noted are these: Gen2.2 BPDCN cells; at 45.8 µM (top of the series) unless noted. The gist of the method: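 Gen2.2 cells, 500 per well in phenol red-free RPMI with 10% FBS, exposed to compounds 48 h at 37 C, 5% CO2; viability by CellTiter-Glo luminescence. Percent activity scaled to DMSO (100%) and 9.2 uM bortezomib final (0%).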

Assay [2] in a line: High-throughput drug toxicity screening in the BPDCN cell line Cal-1 (AID 1224825; call rule not given here). The conditions noted are these: Cal-1 BPDCN cell viability, qHTS; at 45.8 µM (top of the series) unless noted. Summed up:
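Cal-1 cells, 500 per well in phenol-red-free RPMI with 10% FBS, exposed to compounds for 48 hours at 37C, 5% CO2. Viability read by CellTiter-Glo luminescence; percent activity normalized to DMSO (100%) and 9.2 uM bortezomib final (0%).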
A general note: qHTS replaces the single test concentration by a dilution series.

Assay [3] can be described thus: qHTS assay for measurement of the activity of small molecule inhibitors on Zika virus induced Caspase-3 activity in human iPSC derived neural progenitor cells (hNPCs) (AID 1224857). Further: % of control where 0% means no effect; nearly all actives have a fitted effect of over 65% in size. Summed up:
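Zika virus (2 FFU/cell) infection of human iPSC-derived NPCs, 6 h, following 1 h compound preincubation. Read-out: Caspase-Glo 3/7 luminescence.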

Assay [4] is described as follows: qHTS assay for measurement of the activity of small molecule inhibitors on Zika virus induced Caspase-3 activity in human astrocytoma cells (AID 1224859).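 Further: plate controls were ZIKV-infected untreated cells for no effect and uninfected cells for full effect.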 The gist of the method: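 Caspase activation in ZIKV-infected SNB-19 cells (2 FFU/cell, 6 h) measured by Caspase-Glo 3/7 luminescence after 30 min RT; compound pre-incubated 1 h; normalised to uninfected and infected controls.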

Assay [5] in a line: qHTS Screen of the MIPE 4.0 Collection Against Ewings Sarcoma (RDES) (AID 1259252). Further: nearly all actives have a fitted effect of over 35% in size. Further: potency means the concentration at half of the fitted maximal effect. Summed up:
(§1)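 Dose series incubated 48 h with cells in RPMI plus 5% FBS, glutamine and penicillin/streptomycin; cell viability then quantified via CellTiter-Glo.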

The nature of assay [6]: qHTS Screen of the MIPE 4.0 Collection Against Ewings Sarcoma (TC71) (AID 1259253). Further: nearly all actives have a fitted effect of over 40% in size. Further: potency means the concentration at half of the fitted maximal effect. Summed up:
as §1

A short description of assay [7]: qHTS Screen of the MIPE 4.0 Collection Against Ewings Sarcoma (EW8) (AID 1259255). Further: nearly all actives have a fitted effect of over 35% in size. Further: potency means the concentration at half of the fitted maximal effect.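 On viability: 100% = DMSO-treated cells and 0% = medium-only wells without cells.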 The gist of the method:
as §1

Assay [8] can be described thus: qHTS Screen of the MIPE 4.0 Collection Against Ewings Sarcoma (TC32) (AID 1259256). Further: nearly all actives have a fitted effect of over 45% in size. Further: potency means the concentration at half of the fitted maximal effect. Summed up: as §1
Assay [9] in a line: qHTS assay to identify small molecule inhibitors of chordoma cells - UCH-1 (AID 1259355). Further: on the % scale 0 is the no-effect control and ±100 the full control effect; nearly all actives have a fitted effect of over 55% in size. Summed up:
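Cells (800/well) were seeded and left overnight at 37 C, 5% CO2, then treated with drugs at 15 concentrations plus a combination mix of auranofin, camptothecin, doxorubicin, rubitecan and topotecan. Viability after 48hr was read by CellTiter-Glo luminescence.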

Assay [10] in a line: P-glycoprotein substrates identified in KB-3-1 adenocarcinoma cell line, qHTS therapeutic library screen (AID 1346986). Further: nearly all actives have a fitted effect of over 60% in size.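 Further: potency means the concentration at half of the fitted maximal effect; potency is for cytotoxicity meaning loss of cell viability.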 Summed up:
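Compounds were tested in dose-response against KB-3-1 and KB-8-5-11 cells at 37 degree C for 72 h, and viability was measured by luminescence. AC50 values came from curve fitting with class-based activity calls.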

Assay [11] can be described thus: P-glycoprotein substrates identified in KB-8-5-11 adenocarcinoma cell line, qHTS therapeutic library screen (AID 1346987). Further: nearly all actives have a fitted effect of over 65% in size. Further: potency means the concentration at half of the fitted maximal effect. The gist of the method:
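KB-8-5-11: colchicine-selected sub-line of KB-3-1 over-expressing P-gp; assay medium lacked colchicine. 72 h drug exposure at 37 degree C, CellTiter-Glo.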

The nature of assay [12]: Natriuretic polypeptide receptor (hNpr1) antagonism - Pilot counterscreen GloSensor control cell line (AID 1347045; calls by dose curve; further: on the % scale 0 is the no-effect control and ±100 the full control effect). The gist of the method:
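HEK293 cells carrying the GloSensor cGMP sensor (GIP/pGS-40F) were loaded with 2% GloSensor reagent for 2 h, exposed to compounds for 30 min, and then stimulated with 50 uM sodium nitroprusside for 20 min at room temperature.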

A short description of assay [13]: Identifying Small Molecule Inhibitors of Pancreatic Cancer Stem Cells (SN12C, Adherent) (AID 1259358).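 Further: cell survival measured after 48 h of compound exposure.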 Further: potency means the concentration at half of the fitted maximal effect. Summed up:
(§2)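 Endpoint: ATP-based luminescence, 48 h drug exposure. Bortezomib at 9.2 uM final as full-kill control; DMSO vehicle as negative control; activity normalized between vehicle and cell-free wells.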

Assay [14] can be described thus: Identifying Small Molecule Inhibitors of Pancreatic Cancer Stem Cells (SN12C, Spheroid) (AID 1259360). Further: potency means the concentration at half of the fitted maximal effect.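 On viability (% of control): 100% = DMSO-treated cells and 0% = wells without cells.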 As to conditions: Potency: SN12C spheroid viability. Summed up:
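Pre-formed 14-day tumor spheroids or adherent cells dosed and incubated 48 h, 37C, 5% CO2. Viability assessed by CellTiter-Glo.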

A short description of assay [15]: Identifying Small Molecule Inhibitors of Pancreatic Cancer Stem Cells (A278, Adherent) (AID 1259361).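 Further: viability read after 48 h compound exposure; nearly all actives have a fitted effect of over 35% in size.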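 On viability (% of control): 100% = DMSO-treated cells and 0% = cell-free media-only wells.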 Summed up:
as §2

The nature of assay [16]: Identifying Small Molecule Inhibitors of Pancreatic Cancer Stem Cells (Panc1, Spheroid) (AID 1259359).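 Further: potency means the concentration at half of the fitted maximal effect; compound exposure lasted 48 h before reading.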 Summed up:
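After a 4 h attachment period, compounds were pinned into wells and cultures held 48 h under standard incubator conditions. Viability was then measured as CellTiter-Glo luminescence following 10 min at room temperature.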

A short description of assay [17]: Identifying Small Molecule Inhibitors of Pancreatic Cancer Stem Cells (Panc1, Adherent) (AID 1259362).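 Further: compound exposure lasted 48 h before the viability read; plate controls were DMSO-treated cells for no effect and cell-free media wells for full effect.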 As to conditions: Potency: viability. The gist of the method:
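Luminescent ATP readout (CellTiter-Glo) quantifies surviving cells after a 48 h drug incubation. Normalization uses DMSO wells as no inhibition and media-only wells as full inhibition; bortezomib served as positive control.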

Values joined by “and” are separate entries in the source; they are usually repeats but may differ in a detail not shown here. Equal values may be shown once. Results filed as inconclusive are left out. Active and inactive are the calls of the source. Unless noted, the call rests on the fitted dose curve; in most records, active means well fitted curve in the direction sought with a large enough effect; inconclusive means small, poorly fitted or top-dose-only effect, or another doubt; inactive means no such curve, though single readings can be large; an effect the other way counts as inactive or inconclusive.

With `Cc1ccccc1C(OCCN(C)C)c1ccccc1` (stereo not drawn), the cell viability, % of control (lower = more cytotoxic) in [1] was determined as 149%. In [2], the viability (% of control) stood at 93%. In addition, the Potency entry in assay [3], in assay [4], in [5], in [6], in assay [7] and in assay [8] was “inactive” throughout. Moreover, the Potency result in [9], in [10] and in assay [11] was “inactive” each time. Further, the molecule was classed as inactive in [12].
Take `N=c1nc(N2CCCCC2)cc(N)n1O`: in assay [1], the cell viability, % of control (lower = more cytotoxic) came to 450%. The viability (% of control) in assay [2] was 106%. Besides, the Potency entry in [3], in assay [4], in [5], in assay [7], in assay [8] and in assay [9] was “inactive” each time.
Regarding `Cc1c(CN2CCN(C(=O)C(C)C)CC2)sc2c(N3CCOCC3)nc(-c3cnc(N)nc3)nc12`, the cell viability, % of control (lower = more cytotoxic) in [1] was determined as 2.32%. In assay [2], the viability (% of control) was 3.99%. The Potency result in [3] and in assay [4] was “inactive” throughout. The Potency in [5] was 0.0833 µM (active); in assay [6] it was 0.148 µM (active); in [7] it was 0.105 µM (active); in [8], 0.0662 µM (active); in assay [13], 0.0935 µM (active); in [14] it was 0.166 µM (active). The Potency in assay [11] was 83.3 nM (active).
`CS(=O)(=O)c1cccc(CNc2nc(Nc3ccc4c(c3)CCC(=O)N4)ncc2C(F)(F)F)c1`: in assay [1], the cell viability, % of control (lower = more cytotoxic) amounted to 13.6%. In addition, the viability (% of control) in [2] was found to be 7.96%. The Potency entry in assay [3], in assay [4], in [13], in assay [14] and in assay [11] was “inactive” throughout. The Potency is 20.9 µM (active) in [5], 13.2 µM (active) in assay [7] and 11.8 µM (active) in assay [8]. Further, in assay [15], the IC50 (viability decrease) was 3.72 µM (active).
As for `CCOC(=O)N1CCC(=C2c3ccc(Cl)cc3CCc3cccnc32)CC1`, the cell viability, % of control (lower = more cytotoxic) in assay [1] was determined as 186%. For the same molecule, the viability (% of control) in [2] was determined as 87.3%. Besides, the Potency result in assay [3], in assay [4], in [9] and in [10] was “inactive” throughout. Also, the Potency in [5] is 26.4 µM (active); in assay [6], 26.4 µM (active); in assay [7], 26.4 µM (active); in [8], 23.5 µM (active). The result in assay [12] was inactive.
For the molecule `Cc1cccc(-c2[nH]c(C(C)(C)C)nc2-c2ccc3nccnc3c2)n1`, the cell viability, % of control (lower = more cytotoxic) in [1] was found to be 391%. In addition, in assay [2], the viability (% of control) turned out to be 15.5%. In addition, the Potency result in [3], in [4], in assay [13], in [14] and in assay [17] was “inactive” in each case. The Potency is 16.6 µM (active) in assay [5]; 26.4 µM (active) in assay [6]; 23.5 µM (active) in [7]; 20.9 µM (active) in assay [8]; 8.33 µM (active) in [16]; 3.26 µM (active) in assay [10]. Besides, the Potency in [11] is 8200 nM (active). Also, the result in assay [12] was inactive.
As for `C[C@H](NC(=O)Cc1cc(F)cc(F)c1)C(=O)N[C@@H]1C(=O)N(C)c2ccccc2-c2ccccc21`, in assay [1], the cell viability, % of control (lower = more cytotoxic) is 176%. Also, the viability (% of control) in [2] stood at 43.1%. Also, the Potency result in assay [3], in [4], in assay [13], in assay [14], in [10] and in assay [11] was “inactive” throughout. Moreover, the Potency in [5] was 8.33 µM (active); in assay [6], 10.5 µM (active); in assay [7], 11.8 µM (active); in assay [8], 11.8 µM (active). Further, the IC50 (viability decrease) result in assay [15] was “inactive”.
As for `Cc1n[nH]c(C)c1Cc1sc2c(c1C(=O)N1C[C@H](O)CO1)c(=O)n(C)c(=O)n2CC(C)C`, the cell viability, % of control (lower = more cytotoxic) in assay [1] amounted to 109%. Also, the viability (% of control) in [2] stood at 96.6%. Further, the Potency entry in assay [3], in assay [4], in assay [5], in assay [7], in [13] and in [14] was “inactive” throughout. Moreover, the Potency result in assay [10] and in assay [11] was “inactive” throughout. Moreover, the Potency in [6] is 0.166 µM (active); in [8], 0.105 µM (active).
As for `COc1cc2nccc(Oc3ccc(NC(=O)NC4CC4)c(Cl)c3)c2cc1C(N)=O`, the cell viability, % of control (lower = more cytotoxic) in assay [1] was 10.1%. In addition, the viability (% of control) in [2] is 5.43%. In addition, the Potency entry in assay [3], in [4], in [14], in assay [17], in assay [10] and in assay [11] was “inactive” in each case. Also, the Potency in [5] is 0.833 µM (active); in [6], 1.05 µM (active); in assay [7] it was 0.469 µM (active); in assay [8], 1.05 µM (active); in assay [13] it was 18.7 µM (active).
On to `COc1ccc(-c2oc3cc(OC)ccc3c2C(=O)c2ccc(C#N)cc2)cc1`, for which the cell viability, % of control (lower = more cytotoxic) in [1] is 84.5%. Further, in assay [2], the viability (% of control) worked out at 19.6%. Also, the Potency entry in assay [3], in assay [4], in [5], in [7], in assay [8] and in assay [13] was “inactive” throughout. For the same molecule, the Potency entry in assay [14], in assay [10] and in assay [11] was “inactive” throughout.
Turning to `COc1ccc(COc2cc3oc(=O)c4cc(C(C)O)ccc4c3cc2OC)cc1` (stereo not drawn), the cell viability, % of control (lower = more cytotoxic) in assay [1] turned out to be 14.7%. Besides, in assay [2], the viability (% of control) was 33.4%. In addition, the Potency result in assay [3], in assay [4], in [13] and in assay [14] was “inactive” throughout. Also, the Potency was 13.2 µM (active) in [5]; 20.9 µM (active) in assay [7]; 20.9 µM (active) in [8]; 8.33 µM (active) and 3.66 µM (active) in [11].
`CCCCNc1cc(C(=O)O)cc(S(N)(=O)=O)c1Oc1ccccc1`: in assay [1], the cell viability, % of control (lower = more cytotoxic) is 596%. For the same molecule, the viability (% of control) in assay [2] was found to be 113%. For the same molecule, the Potency entry in [3], in assay [4], in assay [5], in assay [6], in [7] and in assay [8] was “inactive” each time. In addition, the Potency entry in assay [9] and in [11] was “inactive” each time. Also, in assay [12], the outcome was inactive.
